PubChem BioAssay (NCATS)
Records with an inconclusive call do not appear. Active and inactive are the calls of the source. Calls come from the whole dose curve; as a rule, active = well fitted curve in the direction sought with a large enough effect; inconclusive = small, poorly fitted or top-dose-only effect, or another doubt; inactive = no such curve, though single readings can be large; an effect the other way counts as inactive or inconclusive.

What was measured:
[1] = Cellular Toxicity (caspase-3) Mesangial (AID 660); settings: mesangial cells, normalized: DMSO 0%, 100 µM tamoxifen 100%; at 91.7 µM (top of the series);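 note: combined caspase 3 and 7 activity read by Caspase-Glo luminescence; cells exposed to compound for 16 h before the caspase read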
Procedure, shortened: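 Concentration-response qHTS: compound-induced rise in caspase 3/7 luminescence in human mesangial cells after 16 h, normalized to DMSO and 100 uM tamoxifen controls.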

[2] = Cellular Toxicity (caspase-3) SK-N-SH (AID 661);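 note: 0% = DMSO basal and 100% = 10 µM staurosporine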
Procedure, shortened: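 Caspase 3/7 activation is measured as a luminescence increase from aminoluciferin released by substrate cleavage in SK-N-SH cells after 16 hr compound treatment; values are AC50 from concentration-response curves.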

[3] = Cellular Toxicity (caspase-3) H-4-II-E (AID 663); settings: H-4-II-E rat hepatoma, scaled: DMSO 0%, 100 µM tamoxifen 100%; at 92.2 µM (top of the series)
Procedure, shortened: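 Apoptosis induction is scored as increased luminescence from caspase 3/7 substrate cleavage in rat hepatoma H-4-II-E cells exposed to compound for 16 hr. Activity is scaled between DMSO and 100 uM tamoxifen.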

[4] = Cellular Toxicity (caspase-3) Hek293 (AID 664); settings: HEK293 caspase-3 activation, DMSO = 0%, 100 µM tamoxifen = 100%; at 92.2 µM (top of the series);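 note: cells exposed to compound for 16 h at 37 °C before readout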
Procedure, shortened: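 Activation of caspase-3/7 is measured as increased luminescence from cleaved peptide-aminoluciferin substrate in HEK293 cells treated 16 hours at 37 °C. AC50 values come from Hill-equation fits of concentration-response data.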

[5] = Cellular Toxicity (caspase-3) N2a (AID 665);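 note: compound exposure lasted 16 h at 37 °C before readout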
Procedure, shortened: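 Plated mouse neuroblastoma N2a cells received titrated compounds for 16 h in complete medium. Caspase activity was then detected with a peptide-aminoluciferin luminescent reagent.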

[6] = Cellular Toxicity (caspase-3) NIH 3T3 (AID 666);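 note: caspase signal read after 16 h compound exposure; 0% = DMSO basal and 100% = 100 µM tamoxifen stimulation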
Procedure, shortened: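 Concentration-response qHTS in NIH 3T3 mouse fibroblasts scores caspase-3/7 activation as rising luminescence after 16 hr compound exposure. Signals are scaled between DMSO-only and 100 uM tamoxifen.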

[7] = Cellular Toxicity (caspase-3) Renal Proximal Tubule (AID 667); settings: Potency: caspase-3 activation;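 note: cells exposed to compound for 16 hours at 37 °C before detection; 0% = DMSO basal and 100% = 10 µM staurosporine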
Procedure, shortened: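 Primary rat proximal tubule cells, 1000/well, 5 h plating at 37 °C, then compound 16 h at 37 °C. Caspase-Glo 3/7 reagent, 1 h RT, luminescence. Normalized to DMSO (basal) and 10 uM staurosporine (100%); Hill-fit AC50.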

[8] = target: Cytochrome P450 3A4 (Homo sapiens) (UniProt P08684); test: qHTS Assay for Inhibitors and Substrates of Cytochrome P450 3A4 (AID 884); note: % is set by controls: 0 for no effect and ±100 for the full control effect; nearly all actives have a fitted effect of over 50% in size
Procedure, shortened: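 20 nM human CYP3A4 with 25 uM Luciferin-PPXE (at KM) in 200 mM KPO4, preincubated 10 min with compound; NADPH regeneration started a 60 min RT reaction. Luciferin detected by luminescence, normalized to 57 uM ketoconazole as full inhibition.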

[9] = Cell Viability - LYMP2-001 (AID 921);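 note: 0% = DMSO only and full inhibition = tetraoctylammonium bromide control wells; nearly all actives have a fitted effect of over 70% in size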
Procedure, shortened: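 Human lymphoblastoid cells (Coriell), 2500 per well, were preincubated 5 hr at 37 C, then exposed to compounds in complete medium for 24 hr at 37 C. Cellular ATP was read by CellTiter-Glo luminescence; AC50 from Hill fits of concentration-response data.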

[10] = MultiTox-Fluor Cytotoxicity Assay - LYMP1-001 - Dead Cells (AID 946);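 note: 0% = DMSO and 100% = tetraoctylammonium bromide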
Procedure, shortened: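 In this qHTS, 15 uM tetraoctylammonium bromide defined 100% and DMSO defined basal activity. Lymphoblastoid cells (LYMP1-001, 2500 per well) received compound for 16 hr at 37 C before a fluorogenic dead-cell substrate readout at 485/520 nm.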

[11] = MultiTox-Fluor Cytotoxicity Assay - LYMP1-001 - Live Cells (AID 947);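 note: 0% = DMSO only and full inhibition = tetraoctylammonium bromide control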
[12] = Cell Viability - LYMP1-002 - Assay at 16 hr (AID 948);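 note: 0% = DMSO alone and full effect = 92 µM tetraoctylammonium bromide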
Procedure, shortened: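 Human lymphoblastoid cells (LYMP1-002), 2500/well, were preincubated 5 hr at 37 C, then exposed to compounds for 16 hr at 37 C in complete medium. Cellular ATP was read by CellTiter-Glo luminescence after 30 min at room temperature; AC50 from Hill fits.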

[13] = MultiTox-Fluor Cytotoxicity Assay - LYMP1-002 - Live Cells (AID 955); note: % is set by controls: 0 for no effect and ±100 for the full control effect
Procedure, shortened: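 Cytotoxicity in the human lymphoblastoid line LYMP1-002 is measured as loss of live-cell protease activity after 16 h treatment in complete culture medium. AC50 is derived from Hill-equation fits of qHTS concentration-response data.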

[14] = MultiTox-Fluor Cytotoxicity Assay - LYMP1-002 - Dead Cells (AID 960);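 note: 0% = DMSO and 100% = tetraoctylammonium bromide; nearly all actives have a fitted effect of over 60% in size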
Procedure, shortened: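 Acute cytotoxicity in a human lymphoblastoid line is scored as rising dead-cell protease signal after 16 hr exposure at 37 C, measured fluorometrically (485/520).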

[15] = MultiTox-Fluor Cytotoxicity Assay - LYMP1-003 - Dead Cells (AID 961);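 note: 0% = DMSO and 100% = tetraoctylammonium bromide; nearly all actives have a fitted effect of over 70% in size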
Procedure, shortened: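 Acute toxicity is scored as increased dead-cell protease activity in human lymphoblastoid LYMP1-003 cells after 16 h compound exposure in complete culture medium. Activity is normalized to DMSO basal and 15 uM tetraoctylammonium bromide as full response.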

[16] = MultiTox-Fluor Cytotoxicity Assay - LYMP1-003 - Live Cells (AID 962);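 note: 0% = DMSO only and full loss = 92 µM tetraoctylammonium bromide; cytotoxic hits lower the live-cell protease signal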
Procedure, shortened: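 Cells plated at 2500 per well and incubated 5 hr; compounds added and incubated 16 hr at 37 C; MultiTox-Fluor reagent added for 60 min at room temperature; fluorescence of liberated AFC measured at 405/510 nm.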

[17] = Cell Viability - LYMP1-003 - Assay at 24 hr (AID 963);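 note: plate controls were DMSO only for no effect and tetraoctylammonium bromide positive control for full effect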
Procedure, shortened: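 Acute toxicity in LYMP1-003 lymphoblastoid cells: 24 hr compound treatment at 37 C, ATP measured with CellTiter-Glo after 30 min at room temperature. AC50 derived by fitting the Hill equation to qHTS titrations.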

[18] = Cell Viability - LYMP1-003 - Assay at 40 hr (AID 964); note: % is set by controls: 0 for no effect and ±100 for the full control effect; nearly all actives have a fitted effect of over 60% in size
Procedure, shortened: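 This qHTS cytotoxicity screen treats human lymphoblastoid cells (LYMP1-003) with compounds for 40 hr and quantifies cellular ATP via luciferase luminescence.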

[19] = Cell Viability - LYMP2-003 (AID 965);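 note: cells exposed to compounds for 24 h before reading; 0% = DMSO only and full effect = 92 µM tetraoctylammonium bromide; nearly all actives have a fitted effect of over 50% in size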
Procedure, shortened: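 Human lymphoblastoid cells (2500/well) were pre-incubated 5 hr at 37 C, then exposed to compounds over a concentration range for 24 hr at 37 C. Intracellular ATP was read by CellTiter-Glo luminescence; AC50 came from Hill-equation fits.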

Sequence of Cytochrome P450 3A4 (Homo sapiens) (P08684 whole entry, looked up): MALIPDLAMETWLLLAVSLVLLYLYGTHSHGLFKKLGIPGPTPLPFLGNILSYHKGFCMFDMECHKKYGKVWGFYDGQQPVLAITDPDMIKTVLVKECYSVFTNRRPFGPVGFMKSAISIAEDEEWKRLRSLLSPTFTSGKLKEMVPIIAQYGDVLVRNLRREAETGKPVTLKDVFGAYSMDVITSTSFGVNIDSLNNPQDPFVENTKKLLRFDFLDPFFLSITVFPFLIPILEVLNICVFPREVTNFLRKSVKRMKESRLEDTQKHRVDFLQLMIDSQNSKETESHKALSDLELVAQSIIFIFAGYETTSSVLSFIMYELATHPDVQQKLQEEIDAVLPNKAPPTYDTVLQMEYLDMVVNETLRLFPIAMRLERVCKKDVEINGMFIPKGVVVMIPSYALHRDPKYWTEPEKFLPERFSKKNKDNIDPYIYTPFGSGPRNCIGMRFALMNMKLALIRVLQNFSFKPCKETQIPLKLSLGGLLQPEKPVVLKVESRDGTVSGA

O=[N+]([O-])c1ccc(Cl)cc1Cl
inactive: caspase-3 activation [1] 0.652% | outcome [2] | caspase-3 activation [3] 1.21% | caspase-3 activation [4] 1.91% | outcome [5] | outcome [6] | Potency [7] | Potency [8] | Potency [9] | outcome [10] | outcome [11] | outcome [12] | outcome [13] | outcome [14] | Potency [15] | Potency [16] | Potency [17] | Potency [18]

Cc1ccc(C)c(O)c1
inactive: caspase-3 activation [1] 0.131% | outcome [2] | caspase-3 activation [3] 0.256% | caspase-3 activation [4] 0.519% | outcome [5] | outcome [6] | Potency [7] | Potency [8] | Potency [9] | outcome [10] | outcome [11] | outcome [12] | outcome [13] | outcome [14] | Potency [15] | Potency [16] | Potency [17] | Potency [18] | Potency [19]

Cc1ccc(C(=O)O)cc1
inactive: caspase-3 activation [1] -0.126% | outcome [2] | caspase-3 activation [3] 1.11% | caspase-3 activation [4] 0.649% | outcome [5] | outcome [6] | Potency [7] | Potency [8] | Potency [9] | outcome [10] | outcome [11] | outcome [12] | outcome [13] | outcome [14] | Potency [15] | Potency [16] | Potency [17] | Potency [18] | Potency [19]

Cc1ccc2oc(=O)ccc2c1
inactive: caspase-3 activation [1] -0.888% | outcome [2] | caspase-3 activation [3] 1.34% | caspase-3 activation [4] -2.33% | outcome [5] | outcome [6] | Potency [7] | Potency [8] | Potency [9] | outcome [10] | outcome [11] | outcome [12] | outcome [13] | outcome [14] | Potency [15] | Potency [16] | Potency [17] | Potency [18]

CSCCC=O
inactive: caspase-3 activation [1] 0.0965% | outcome [2] | caspase-3 activation [3] -0.467% | caspase-3 activation [4] -2.79% | outcome [5] | outcome [6] | Potency [7] | Potency [8] | Potency [9] | outcome [10] | outcome [11] | outcome [12] | outcome [13] | outcome [14] | Potency [15] | Potency [16] | Potency [17] | Potency [18] | Potency [19]

FB(F)F
inactive: caspase-3 activation [1] 3.07% | outcome [2] | caspase-3 activation [3] 0.388% | caspase-3 activation [4] 2.37% | outcome [5] | outcome [6] | Potency [7] | Potency [8] | Potency [9] | outcome [10] | outcome [11] | outcome [12] | outcome [13] | outcome [14] | Potency [15] | Potency [16] | Potency [17] | Potency [18] | Potency [19]

O=C(Cl)c1c(Cl)cccc1Cl
inactive: caspase-3 activation [1] -0.17% | outcome [2] | caspase-3 activation [3] 0.0127% | caspase-3 activation [4] 0.529% | outcome [5] | outcome [6] | Potency [7] | Potency [8] | Potency [9] | outcome [10] | outcome [11] | outcome [12] | outcome [13] | outcome [14] | Potency [15] | Potency [16] | Potency [17] | Potency [18] | Potency [19]

O=Cc1ccc(CO)o1
inactive: caspase-3 activation [1] -0.0811% | outcome [2] | caspase-3 activation [3] 1.58% | caspase-3 activation [4] -1.08% | outcome [5] | outcome [6] | Potency [7] | Potency [8] | Potency [9] | outcome [10] | outcome [11] | outcome [12] | outcome [13] | outcome [14] | Potency [15] | Potency [16] | Potency [17] | Potency [18]

CCCC=O
inactive: caspase-3 activation [1] -0.494% | outcome [2] | caspase-3 activation [3] -1.37% | caspase-3 activation [4] -2.73% | outcome [5] | outcome [6] | Potency [7] | Potency [8] | Potency [9] | outcome [10] | outcome [11] | outcome [12] | outcome [13] | outcome [14] | Potency [15] | Potency [16] | Potency [17] | Potency [18]

C=CCCC
inactive: caspase-3 activation [1] -0.34% | outcome [2] | caspase-3 activation [3] 1.14% | caspase-3 activation [4] -1.75% | outcome [5] | outcome [6] | Potency [7] | Potency [8] | Potency [9] | outcome [10] | outcome [11] | outcome [12] | outcome [13] | outcome [14] | Potency [15] | Potency [16] | Potency [17] | Potency [18] | Potency [19]

CCCCC(CC)CO (configuration not stated)
inactive: caspase-3 activation [1] -0.254% | outcome [2] | caspase-3 activation [3] 1.2% | caspase-3 activation [4] 1.6% | outcome [5] | outcome [6] | Potency [7] | Potency [8] | Potency [9] | outcome [10] | outcome [11] | outcome [12] | outcome [13] | outcome [14] | Potency [15] | Potency [16] | Potency [17] | Potency [18] | Potency [19]

CCCCCCCCCCCCC1CO1 (configuration not stated)
inactive: caspase-3 activation [1] -0.00149% | outcome [2] | caspase-3 activation [3] 0.543% | caspase-3 activation [4] 1.51% | outcome [5] | outcome [6] | Potency [7] | Potency [8] | Potency [9] | outcome [10] | outcome [11] | outcome [12] | outcome [13] | outcome [14] | Potency [15] | Potency [16] | Potency [17] | Potency [18] | Potency [19]

O=P(O)(OCc1ccccc1)OCc1ccccc1
inactive: caspase-3 activation [1] -0.354% | outcome [2] | caspase-3 activation [3] 1.06% | caspase-3 activation [4] -1.18% | outcome [5] | outcome [6] | Potency [7] | Potency [8] | Potency [9] | outcome [10] | outcome [11] | outcome [12] | outcome [13] | outcome [14] | Potency [15] | Potency [16] | Potency [17] | Potency [18] | Potency [19]

ClCCl
inactive: caspase-3 activation [1] -1.27% | outcome [2] | caspase-3 activation [3] -0.724% | caspase-3 activation [4] 1.14% | outcome [5] | outcome [6] | Potency [7] | Potency [8] | Potency [9] | outcome [10] | outcome [11] | outcome [12] | outcome [13] | outcome [14] | Potency [15] | Potency [16] | Potency [17] | Potency [18] | Potency [19]
